Assay outcomes: PubChem, National Center for Advancing Translational Sciences (NCATS)
An excerpt weighted towards active compounds, which were near 1.6% of everything screened.
RXFP1 agonist – qHTS Assay for Agonists of the Relaxin Receptor RXFP1 | Relaxin receptor 1 (Homo sapiens), Q9HBX9 | 370,000 tested, 0.3% active | HEK293T-RXFP1 cAMP TR-FRET, 30 min; response scale: percent of porcine relaxin response, buffer zero | Potency, µM (top dose mostly 57.5 µM), inactives show top-dose activation, actives largely listed as activators; active = well fitted activation curve with a large enough effect; inconclusive = small, poorly fitted or top-dose-only effect; note: potency is the fitted concentration of half-maximal effect; % is set by controls: 0 for no effect and ±100 for the full control effect; nearly all actives have a fitted effect of over 60% in size
Target sequence (Q9HBX9 whole entry, looked up): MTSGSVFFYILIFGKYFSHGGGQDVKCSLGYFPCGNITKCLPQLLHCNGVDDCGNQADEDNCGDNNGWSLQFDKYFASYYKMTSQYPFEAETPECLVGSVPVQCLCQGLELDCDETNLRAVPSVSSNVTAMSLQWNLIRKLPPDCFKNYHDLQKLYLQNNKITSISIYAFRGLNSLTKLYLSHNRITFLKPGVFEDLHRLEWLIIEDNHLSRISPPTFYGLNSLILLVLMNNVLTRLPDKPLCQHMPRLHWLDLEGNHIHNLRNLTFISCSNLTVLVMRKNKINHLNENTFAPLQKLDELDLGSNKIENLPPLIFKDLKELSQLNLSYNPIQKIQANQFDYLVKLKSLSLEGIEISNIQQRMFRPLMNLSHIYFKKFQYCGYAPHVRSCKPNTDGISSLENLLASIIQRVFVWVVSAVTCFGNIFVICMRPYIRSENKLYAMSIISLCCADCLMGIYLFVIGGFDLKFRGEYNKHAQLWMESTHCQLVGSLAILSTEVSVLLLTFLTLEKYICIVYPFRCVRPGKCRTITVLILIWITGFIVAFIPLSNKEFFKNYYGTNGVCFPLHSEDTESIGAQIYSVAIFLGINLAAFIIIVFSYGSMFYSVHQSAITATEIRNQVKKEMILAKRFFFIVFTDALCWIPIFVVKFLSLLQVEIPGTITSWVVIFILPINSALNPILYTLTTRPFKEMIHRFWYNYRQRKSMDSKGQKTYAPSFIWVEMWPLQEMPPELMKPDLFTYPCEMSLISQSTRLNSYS
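cAMP rise read by TR-FRET after 30 min, 37C compound exposure (up to 58 uM) in RXFP1-transfected HEK293 cells with Ro 20174 present. EC50 from Hill-equation fits, with 29 nM porcine relaxin as 100% and buffer as basal.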
Giardia kill – Small Molecules that selectively kill Giardia lamblia: qHTS. activity change, % at 7.66 µM, hits read low. Giardia lamblia trophozoite viability. AID 540267, 2011. 340,000 tested, 0.15% active; in the data active = activity change below about -80%; inconclusive = between about -30% and that limit;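 note: parasites exposed to compound for two days anaerobically before the ATP read; % is set by controls: 0 for no effect and ±100 for the full control effect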
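ATP-content bioluminescence gauges trophozoite survival. Cells (100/well) receive compound and incubate anaerobically for 48 hrs at 37 deg C; detection reagent follows for 15-30 min at room temperature.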
RXFP1 antag – qHTS Assay for Antagonists of the Relaxin Receptor RXFP1; activity change, negative = inhibition, % at 57.5 µM; Relaxin receptor 1 (Homo sapiens), Q9HBX9; 350,000 tested, 0.59% active; HEK293-RXFP1, relaxin-stimulated cAMP HTRF, 30 min; stronger effect = lower value; AID 1259400, 2018;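 active = activity change of -60% or lower, but not beyond a set lower limit; inconclusive = change between -60% and -40%, or beyond the set limit; inactive = change above -40%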; note: % is set by controls: 0 for no effect and ±100 for the full control effect
Coupling enz – qHTS Assay for Inhibitors of Fructose-1,6-bisphosphate Aldolase from Giardia Lamblia: Coupling assay counterscreen; coupling enzyme system counterscreen, AmpLite Red fluorescence; activity change, negative = inhibition, % at 58.2 µM, hits read low; 290,000 tested, 0.67% active; AID 2472, 2010; in the data active = activity change below about -30%; note: % is set by controls: 0 for no effect and ±100 for the full control effect
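Activity here indicates interference with the coupling reaction, not aldolase inhibition. Compounds at 57.5 uM final met coupling enzymes for 10 min at RT; substrate and AmpLite Red detection followed, with a 525/598 nm fluorescence read after 20 min.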
gsp antagonist – qHTS for Antagonists of gsp, the Etiologic Mutation Responsible for Fibrous Dysplasia/McCune-Albright Syndrome: qHTS. 340,000 tested, 0.4% active. Potency, µM (titrated, usually from 76.9 µM), for inactives: top-dose activity change, negative = inhibition, actives largely listed as inhibitors. AID 624288, 2012. gsp-mutant cells, cAMP HTRF, 30 min; calls by dose curve; cell line not stated here;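 note: intracellular cAMP measured with PDE inhibitor Ro 20-1724 present during compound exposure; potency is the fitted concentration of half-maximal effect; % is set by controls: 0 for no effect and ±100 for the full control effect; nearly all actives have a fitted effect of over 65% in size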
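Measurement of cellular cAMP by homogeneous time-resolved fluorescence following a 30 min compound exposure at 37C. The PDE inhibitor […] was present throughout; the assay buffer was DPBS with 0.05% BSA and 0.005% Tween 20.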
gsp ag – qHTS for Agonist of gsp, the Etiologic Mutation Responsible for Fibrous Dysplasia/McCune-Albright Syndrome: qHTS. Potency, µM (doses to about 76.9 µM), for the others: at the top dose activation (cAMP increase), hits mostly activators. 340,000 tested, 0.13% active. gsp mutant cells, cAMP HTRF, 30 min; active = well fitted activation curve with a large enough effect; inconclusive = small, poorly fitted or top-dose-only effect, or another doubt; inactive = no such curve, though single readings can be large or run the other way; cell line not stated here;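 note: phosphodiesterase inhibitor Ro 20-1724 added with compounds to block cAMP breakdown; potency is the fitted concentration of half-maximal effect; nearly all actives have a fitted effect of over 60% in size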
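Cells stably selected in G418 were plated at 2000/well, grown 16-24 hr, then given compounds in DMSO with the PDE inhibitor […] (300 uM solution added) for 30 min at 37C; cAMP was read by HTRF.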
* = called active by the depositor; u = inconclusive; x = no result shown; ! = repeats disagree; [ ] = another dose, or the depositor's remark.

SMILES	RXFP1 agonist	Giardia kill	RXFP1 antag	Coupling enz	gsp antagonist	gsp ag
NS(=O)(=O)c1ccc(N=Nc2c[nH]c(=O)c(O)c2)cc1	-2%	4	-23	-38*	u	-30%
Cc1onc(-c2ccccc2)c1C(=O)Cl	x	x	-5	x	x	x
N#CC1=C(N)SC(N)=C(C#N)C1c1c(Cl)cccc1Cl	13%	-2	-25	-51*	-18%	26%
Cn1c([N+](=O)[O-])cnc1N1CCN(c2nncs2)C1=O	16µM*	-93*	13	1	5%	10µM*
Cc1cc2cc(C(c3nnnn3Cc3ccco3)N3CCc4ccccc43)c(=O)[nH]c2cc1C (stereo not given)	-1%	-12	-31	-13	-17%	6%
Cc1ccc(C)n1-c1ccc(N(C)C)cc1	-2%	13	-12	-30*	u	-25%[15.4 µM]
Cc1ccc(-c2cc(C(=O)NCc3cnn(C)c3C)c3cc(Br)ccc3n2)cc1	28µM*!	-2	7	10	5%	u
Cc1ccccc1NC1=C/C(=N\S(=O)(=O)c2cccs2)c2ccccc2C1=O	2%	-23	-3	-46*	9%	-41%
CO/N=C(/C(=O)NC1C(=O)N2C(C(=O)O)=C(CSc3nc(=O)c(O)nn3C)CSC12)c1csc(N)n1 (stereo not given)	x	x	x	0	x	x
O=C(COc1ccc2c3c(c(=O)oc2c1)CCCC3)NCc1cccnc1	7%	-10	-3	x	8%	1%
O=C(OCC(=O)N1CCCC1)c1ccc(S(=O)(=O)Nc2ccccc2)cc1	-1%	-12	-5	0	11µM*	-72%
CN(c1ccccc1)S(=O)(=O)c1cccc(NC(=O)c2cc(=O)c3ccccc3o2)c1	1%	-7	-32	0	40µM*	16%
CC1=NN(c2cccc(C(=O)O)c2)C(=O)/C1=C\C=C/c1ccccc1	1%	-4	-75*	-3	28µM*	-7%[15.4 µM]
CC[n+]1c(/C=C/Nc2ccccc2)sc2ccccc21	0%	41	-7	4	45µM*	10%
CCN1CCN(CCCNC(=O)Cn2c(-c3cccs3)cc3cc(Cl)ccc32)CC1	3%	x	-69*	x	x	x
O=[N+]([O-])c1cnc2ccccn12	8%	-82*	6	0	7%	19%
O=C(O)c1ccccc1C(=O)Nc1ccc(Br)c2cccnc12	4%	6	6	-22	7%	1%
Cc1ccccc1Cn1c(=O)n(CCCCC(=O)NCc2ccccc2Cl)c(=O)c2ccccc21	1%	x	x	x	x	x
Cc1c(C)c2c(c(C)c1OC(=O)CCC(=O)OCCO)CC[C@](C)(CCC[C@H](C)CCC[C@H](C)CCCC(C)C)O2	x	x	-19	x	x	x
CO[C@@H]1COC(=O)[C@H](C)NC(=O)[C@@H](C)COC(=O)[C@H](C)NC(=O)C/C=C\[C@H]1C	x	x	x	0	x	x
c1ccc(-c2nc(-c3cccc4ccccc34)c(NC3CCCCC3)o2)cc1	x	x	x	0	x	x
Cc1ccc(C2=NCCn3c2c2ccc(C(F)(F)F)cc2[n+]3[O-])cc1	0%	-84*	x	x	1%	-19%
CCCn1nc([N+](=O)[O-])c(C(C#N)c2nc3ccccc3s2)c(Cl)c1=O (stereo not given)	-3%	u	-33	5	32µM*	17%
COC(=O)Cc1ccc(NC(=O)c2ccc3c(c2)C(=O)N(Cc2cccnc2)C3=O)cc1	2%	0	4	x	-11%	-19%
Cc1nc2ncnn2c(N2CCCC(C(=O)Nc3ccc4c(c3)CCC4)C2)c1C (stereo not given)	-2%	7	-4	-1	40µM*	u
SMILES	RXFP1 agonist	Giardia kill	RXFP1 antag	Coupling enz	gsp antagonist	gsp ag
O=C(CSc1ncnc2ccccc12)Nc1cc(S(=O)(=O)N2CCCCC2)ccc1Cl	16µM*	9	1	1	25%	3.2µM*
O=C(CN1C(=O)/C(=C/c2ccccc2Cl)SC1=S)NC1C=CS(=O)(=O)C1 (stereo not given)	2%	10	-61*	x	-15%	2%
CCc1ccc(NS(=O)(=O)c2ccc(OC)c3ncccc23)cc1	-2%	2	34	0	0%	7%
Nc1nc2[nH]c(=S)[nH]c2c(=O)[nH]1	x	3	x	x	x	x
COC(=O)CCC(=O)OC1(C)C(=O)C=C2C=C(C3CC3)N(Cc3ccco3)C=C2C1=O (stereo not given)	-3%	10	x	-29	-1%	x
O=C(Nc1ccncc1)C1C(=O)c2ccccc2N(Cc2ccccc2)C1=O (stereo not given)	x	-1	x	x	x	x
COc1ccc(C(CCNC(C)c2ccccc2)C(C)C)cc1 (stereo not given)	-1%	-15	u	5	9%	2%[15.4 µM]
CCc1ccc(Nc2nc3ccccc3nc2NS(=O)(=O)c2ccccc2)cc1	5%	x	x	x	x	x
O=C(N/N=C/c1ccco1)c1cc(-c2cccc3ccccc23)n[nH]1	1%	9	-13	0	-3%	-7%
O=C1NC(=S)N/C1=C\c1ccccc1OCc1ccc(C(=O)O)cc1	0%	-2	-2	11	6%	1%[15.4 µM]
CCCSCCCNC(=O)CN1C(=O)COc2ccc(S(=O)(=O)N3CCCC3)cc21	-2%	4	1	0	-8%	6%
Cc1ccc(S(=O)(=O)c2nc(-c3ccccc3F)oc2N2CCCCC2)cc1	0%	x	-15	x	x	x
CCOc1ccc(C2C(C#N)=C(N)SC(N)=C2C#N)cc1OC	13%	x	x	-39*	x	x
COc1ccc(NC(=O)c2cc(S(=O)(=O)N(Cc3ccccc3)c3ccccc3)ccc2Cl)cn1	-1%	-11	-1	-44*	-14%	6%[15.4 µM]
CCCCCCOc1ccc(C2C(=O)N(C3CCCCC3)CC(=O)N2CCC)cc1 (stereo not given)	0%	x	-69*	x	x	x
CC1=CC(C)(C)N2C(=O)C(=Nc3ccc(O)cc3)c3cccc1c32	-2%	-19	-1	-45*	7%	-76%
Cc1ccc(C)c(NC(=S)Nc2cccnc2)c1	-1%	1	11	2	1%	11%[15.4 µM]
CC(C)n1ncc2c(C(=O)N3CCN(c4ccccc4)CC3)cc(-c3ccccc3)nc21	1%	-18	-13	x	-15%	0%
COc1ccc(C(=O)N2CCC3(CCN(CC(C)C)CC3)CC2)cc1	x	x	x	-1	x	x
COc1ccc(NC(=O)NC2COc3ccccc3C2)cc1Cl (stereo not given)	0%	x	-13	x	x	x
